Assay results published in PubChem BioAssay (Tox21).
Several values for one entry are separate records, joined by “and”; a condition that tells them apart may be missing. Identical values can stand only once. Results filed as inconclusive are left out. Where a call stands in place of a potency, no number is given. Activity calls are given as the source filed them. Unless noted, calls follow the shape of the dose curve; as a rule, active = well fitted curve in the direction sought with a large enough effect in the repeat runs; inconclusive = weak or mixed curves; inactive = no such curve, though single readings can be large; an effect the other way counts as inactive or inconclusive.

Experiments:
[1] = qHTS assay to identify aromatase inhibitors - cell viability counter screen (AID 743084);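 also: cells stimulated with testosterone during compound exposure; nearly all actives have a fitted effect of over 55% in size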
[2] = molecular target: Aryl hydrocarbon receptor (Homo sapiens) (UniProt P35869); assay: qHTS assay to identify small molecule that activate the aryl hydrocarbon receptor (AhR) signaling pathway (AID 743085);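 also: HG2L7.5c1 human HepG2 liver cells with stably integrated DRE-driven firefly reporter; series mostly up to about 70 µM; nearly all actives have a fitted effect of over 15% in size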
In short: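 24 h compound exposure, 37C, HepG2-derived HG2L7.5c1 cells with DRE-responsive luciferase. Readouts: fluorescence viability, then luminescence at room temperature after 30 min.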

[3] = qHTS assay to identify small molecule that activate the aryl hydrocarbon receptor (AhR) signaling pathway - cell viability counter screen (AID 743086);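 also: HepG2 liver cells carrying the AhR DRE luciferase reporter; series mostly up to about 70 µM; nearly all actives have a fitted effect of over 45% in size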
In short: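 HepG2-AhR-luc (HG2L7.5c1) cells, 4000/well, were preincubated 5 h at 37C, exposed to compound in qHTS format for 24 hr at 37C, then given CellTiter-Fluor for 30 min; viability was read as fluorescence in the reporter wells.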

[4] = molecular target: Peroxisome proliferator-activated receptor gamma (Homo sapiens) (UniProt P37231); assay: qHTS assay to identify small molecule agonists of the peroxisome proliferator-activated receptor gamma (PPARg) signaling pathway (AID 743094; active = well fitted activation curve with a large enough effect in the signal ratio in the repeat runs, not every such curve was filed as active; the % refers to the signal ratio; also: potency is read from the fitted curve at half-maximal effect)
In short: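 GeneBLAzer PPARg UAS-bla HEK293H cells were plated, rested 5 h, then exposed to compounds for 17 h at 37C. Beta-lactamase activity was read by LiveBLAzer B/G FRET substrate fluorescence after 1 h at room temperature.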

[5] = molecular target: Peroxisome proliferator-activated receptor gamma (Homo sapiens) (UniProt P37231); assay: qHTS assay to identify small molecule antagonists of the peroxisome proliferator-activated receptor gamma (PPARg) signaling pathway (AID 743191; calls by dose curve; also: series mostly up to about 63 µM; nearly all actives have a fitted effect of over 30% in size)
In short: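 GeneBLAzer PPARg UAS-bla HEK293H cells carrying a UAS-driven beta-lactamase reporter were plated at 3000 cells/well, preincubated 5 h at 37C, then given compound for 17 h at 37C; LiveBLAzer B/G FRET substrate was read after 1 h at room temperature.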

[6] = qHTS assay to identify small molecule antagonists of the peroxisome proliferator-activated receptor gamma (PPARg) signaling pathway - cell viability counter screen (AID 743194); also: nearly all actives have a fitted effect of over 55% in size
In short: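 PPARg-UAS-bla HEK293H cells were plated, rested 5 h at 37 C, then treated with compounds plus rosiglitazone (50 nM final) for 17 h at 37 C; viability was then read by CellTiter-Glo luminescence after 30 min at room temperature.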

[7] = qHTS assay for small molecule agonists of the antioxidant response element (ARE) signaling pathway (AID 743202; active = well fitted activation curve with a large enough effect in the signal ratio in the repeat runs, not every such curve was filed as active; the % refers to the signal ratio)
In short: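 Compounds delivered in DMSO to ARE-bla HepG2 cells (2,000 cells/well, pre-incubated 5 h) and left 16 h at 37 C. LiveBLAzer B/G FRET substrate then added for 2 h at RT before fluorescence reading.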

[8] = qHTS assay for small molecule activators of the heat shock response signaling pathway - cell viability counter screen (AID 743209); also: nearly all actives have a fitted effect of over 50% in size
In short: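 HSE-bla HeLa cells plated overnight, then exposed to Tox21 compounds (23 nL in DMSO) for 5 h at 37 C. After the bla reporter read, CellTiter-Glo was added in the same wells and luminescence read after 30 min at room temperature.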

[9] = qHTS assay to identify small molecule agonists of the peroxisome proliferator-activated receptor delta (PPARd) signaling pathway - cell viability counter screen (AID 743211); also: nearly all actives have a fitted effect of over 55% in size; also: potency is read from the fitted curve at half-maximal effect
In short: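 Luminescent ATP viability assay (CellTiter-Glo, 30 min RT) in UAS-bla HEK293H cells carrying the PPAR delta reporter construct, 3000 cells/well, after a 17 h compound treatment at 37 C.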

[10] = molecular target: Peroxisome proliferator-activated receptor delta (Homo sapiens) (UniProt Q03181); assay: qHTS assay to identify small molecule agonists of the peroxisome proliferator-activated receptor delta (PPARd) signaling pathway (AID 743212; calls by dose curve)
In short: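 A PPARd-bla HEK293H line with beta-lactamase under an Upstream Activator Sequence is treated with compounds at 37 C. Substrate loading for 2 h at room temperature precedes the fluorescence measurement.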

[11] = qHTS assay to identify small molecule antagonists of the peroxisome proliferator-activated receptor delta (PPARd) signaling pathway - cell viability counter screen (AID 743213); also: nearly all actives have a fitted effect of over 50% in size
In short: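 In this counter screen, HEK293H cells carrying a UAS-beta-lactamase reporter are co-treated with test compounds and 300 nM L165041 (final) for 17 h at 37 C; cell viability is quantified by CellTiter-Glo luminescence.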

[12] = molecular target: Peroxisome proliferator-activated receptor delta (Homo sapiens) (UniProt Q03181); assay: qHTS assay to identify small molecule antagonists of the peroxisome proliferator-activated receptor delta (PPARd) signaling pathway (AID 743215; active = well fitted inhibition curve with a large enough effect in the signal ratio in the repeat runs, not every such curve was filed as active; the % refers to the signal ratio;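 also: cells stimulated with agonist L165041 at 300 nM final during compound exposure; series mostly up to about 62 µM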)
In short: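 PPARd-bla HEK293H cells (UAS-bla reporter) preincubated 5 h, then given compound plus 300 nM final L165041 agonist for 17 h at 37 C. Beta-lactamase activity read by LiveBLAzer B/G FRET substrate fluorescence after 2 h at room temperature.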

[13] = molecular target: Bile acid receptor (Homo sapiens) (UniProt Q96RI1); assay: qHTS assay to identify small molecule antagonists of the farnesoid-X-receptor (FXR) signaling pathway (AID 743217; active = well fitted inhibition curve with a large enough effect in the signal ratio in the repeat runs, not every such curve was filed as active; the % refers to the signal ratio)
In short: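 FXR-UAS-bla HEK 293T cells (beta-lactamase reporter) given compound plus chenodeoxycholic acid (50 uM final), 16 h at 37C. LiveBLAzer B/G FRET substrate added for 2 h at room temperature; fluorescence read.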

[14] = qHTS assay to identify small molecule agonists of the farnesoid-X-receptor (FXR) signaling pathway - cell viability counter screen (AID 743218); also: nearly all actives have a fitted effect of over 45% in size
In short: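 FXR-UAS-bla HEK 293T cells exposed to compounds for 16 h at 37C. Cytotoxicity read in the same wells by CellTiter-Glo luminescence after 30 min at room temperature, following the beta-lactamase FRET read.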

[15] = molecular target: Bile acid receptor (Homo sapiens) (UniProt Q96RI1); assay: qHTS assay to identify small molecule agonists of the farnesoid-X-receptor (FXR) signaling pathway (AID 743220; active = well fitted activation curve with a large enough effect in the signal ratio in the repeat runs, not every such curve was filed as active; the % refers to the signal ratio)
In short: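 Beta-lactamase reporter under UAS control in GeneBLAzer FXR HEK 293T cells (5000/well) measured with LiveBLAzer FRET substrate after 2 h at room temperature. Compound exposure lasted 16 h at 37C.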

[16] = qHTS assay to identify small molecule antagonists of the farnesoid-X-receptor (FXR) signaling pathway - cell viability counter screen (AID 743221; active = well fitted cell-killing curve with a large enough effect in the repeat runs, not every such curve was filed as active; also: nearly all actives have a fitted effect of over 50% in size)
In short: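 In GeneBLAzer FXR-UAS-bla HEK 293T cells stimulated with 50 uM chenodeoxycholic acid (final), compounds acted for 16 h at 37 C. Viability was assessed afterwards by CellTiter-Glo luminescence.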

[17] = molecular target: Vitamin D3 receptor (Homo sapiens) (UniProt P11473); assay: qHTS assay to identify small molecule agonists of the vitamin D receptor (VDR) signaling pathway (AID 743222; calls by dose curve)
In short: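 VDR-bla cells plated 4 h at 37 C, then exposed to compounds for 16 h at 37 C. Beta-lactamase reporter activity measured by fluorescence after 2 h room-temperature loading with LiveBLAzer B/G FRET substrate.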

[18] = molecular target: Vitamin D3 receptor (Homo sapiens) (UniProt P11473); assay: qHTS assay to identify small molecule antagonists of the vitamin D receptor (VDR) signaling pathway (AID 743223; active = well fitted inhibition curve with a large enough effect in the signal ratio in the repeat runs, not every such curve was filed as active; the % refers to the signal ratio)
In short: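 Agonist 1alpha,25-dihydroxyvitamin D3 (3 nM in well) was added with each compound to VDR-bla cells preincubated 4 h. Cells stood 16 h at 37C, then FRET substrate 2 h at room temperature; fluorescence intensity recorded.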

[19] = qHTS assay for small molecule activators of the heat shock response signaling pathway (AID 743210; active = well fitted activation curve with a large enough effect in the signal ratio in the repeat runs, with a control signal flat, not every such curve was filed as active; the % refers to the signal ratio;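 also: HeLa cells with beta-lactamase reporter driven by heat shock elements; series mostly up to about 63 µM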)
In short: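 Reporter gene assay: HeLa cells stably bearing an HSE-bla construct, compound treatment 5 h at 37 C, LiveBLAzer substrate 2.5 h at RT, fluorescence intensity.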

[20] = qHTS assay for small molecule agonists of the antioxidant response element (ARE) signaling pathway - cell viability counter screen (AID 743203; calls by dose curve; also: nearly all actives have a fitted effect of over 55% in size)
In short: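 ARE-bla HepG2 cells were plated, rested 5 h at 37C/5% CO2, then exposed to compounds in DMSO for 16 h. Viability was read as CellTiter-Glo luminescence after 30 min at room temperature, in the same wells as the ARE screen.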

Chain of Peroxisome proliferator-activated receptor gamma (Homo sapiens) (P37231 whole entry, looked up): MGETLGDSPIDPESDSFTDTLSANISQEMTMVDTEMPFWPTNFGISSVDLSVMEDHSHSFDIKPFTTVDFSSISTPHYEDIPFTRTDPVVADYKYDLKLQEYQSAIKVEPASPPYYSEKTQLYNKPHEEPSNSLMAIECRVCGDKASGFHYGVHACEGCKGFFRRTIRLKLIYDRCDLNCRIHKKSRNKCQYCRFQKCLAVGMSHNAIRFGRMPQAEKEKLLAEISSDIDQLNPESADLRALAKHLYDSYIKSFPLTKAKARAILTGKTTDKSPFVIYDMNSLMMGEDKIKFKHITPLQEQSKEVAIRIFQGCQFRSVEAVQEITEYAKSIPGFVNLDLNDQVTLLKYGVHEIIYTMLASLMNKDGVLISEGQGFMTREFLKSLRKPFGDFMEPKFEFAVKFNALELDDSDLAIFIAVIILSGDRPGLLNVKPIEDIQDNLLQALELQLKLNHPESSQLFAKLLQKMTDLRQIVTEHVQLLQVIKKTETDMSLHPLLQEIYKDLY
Chain of Aryl hydrocarbon receptor (Homo sapiens) (P35869 whole entry, looked up): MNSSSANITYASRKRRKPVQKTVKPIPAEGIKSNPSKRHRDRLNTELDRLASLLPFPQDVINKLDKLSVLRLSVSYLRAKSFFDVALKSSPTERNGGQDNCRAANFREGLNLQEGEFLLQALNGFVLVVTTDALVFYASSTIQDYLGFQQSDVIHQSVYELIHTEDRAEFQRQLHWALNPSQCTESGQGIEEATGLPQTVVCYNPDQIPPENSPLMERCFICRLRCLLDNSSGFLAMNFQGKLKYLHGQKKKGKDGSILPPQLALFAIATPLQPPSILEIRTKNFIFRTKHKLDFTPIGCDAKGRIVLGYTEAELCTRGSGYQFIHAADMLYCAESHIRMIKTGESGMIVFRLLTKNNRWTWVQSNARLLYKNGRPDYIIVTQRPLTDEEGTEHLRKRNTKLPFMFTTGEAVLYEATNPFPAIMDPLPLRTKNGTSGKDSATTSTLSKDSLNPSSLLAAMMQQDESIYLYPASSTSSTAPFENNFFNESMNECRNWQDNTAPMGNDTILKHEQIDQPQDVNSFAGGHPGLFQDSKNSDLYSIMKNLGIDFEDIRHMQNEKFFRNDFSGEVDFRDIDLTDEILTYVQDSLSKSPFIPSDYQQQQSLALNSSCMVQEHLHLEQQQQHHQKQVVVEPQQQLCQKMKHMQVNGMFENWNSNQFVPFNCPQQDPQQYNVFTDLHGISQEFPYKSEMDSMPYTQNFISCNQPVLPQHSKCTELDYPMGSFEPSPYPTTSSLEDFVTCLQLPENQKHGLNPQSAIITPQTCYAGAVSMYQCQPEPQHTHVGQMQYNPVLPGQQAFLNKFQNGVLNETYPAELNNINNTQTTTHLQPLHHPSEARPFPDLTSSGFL
Chain of Vitamin D3 receptor (Homo sapiens) (P11473 whole entry, looked up): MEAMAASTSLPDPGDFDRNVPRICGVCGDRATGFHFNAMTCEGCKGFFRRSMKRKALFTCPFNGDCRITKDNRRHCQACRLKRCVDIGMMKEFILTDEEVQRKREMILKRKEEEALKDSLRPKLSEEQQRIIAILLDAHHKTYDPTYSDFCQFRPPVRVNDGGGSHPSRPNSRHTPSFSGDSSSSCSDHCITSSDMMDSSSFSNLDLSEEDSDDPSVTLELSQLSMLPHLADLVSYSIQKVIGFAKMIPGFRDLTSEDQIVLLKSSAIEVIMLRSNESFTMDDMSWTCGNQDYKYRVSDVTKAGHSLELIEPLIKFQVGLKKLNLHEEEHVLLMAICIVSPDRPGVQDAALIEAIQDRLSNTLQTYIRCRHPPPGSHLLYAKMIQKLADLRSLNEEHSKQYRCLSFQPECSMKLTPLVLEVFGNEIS
Chain of Peroxisome proliferator-activated receptor delta (Homo sapiens) (Q03181 whole entry, looked up): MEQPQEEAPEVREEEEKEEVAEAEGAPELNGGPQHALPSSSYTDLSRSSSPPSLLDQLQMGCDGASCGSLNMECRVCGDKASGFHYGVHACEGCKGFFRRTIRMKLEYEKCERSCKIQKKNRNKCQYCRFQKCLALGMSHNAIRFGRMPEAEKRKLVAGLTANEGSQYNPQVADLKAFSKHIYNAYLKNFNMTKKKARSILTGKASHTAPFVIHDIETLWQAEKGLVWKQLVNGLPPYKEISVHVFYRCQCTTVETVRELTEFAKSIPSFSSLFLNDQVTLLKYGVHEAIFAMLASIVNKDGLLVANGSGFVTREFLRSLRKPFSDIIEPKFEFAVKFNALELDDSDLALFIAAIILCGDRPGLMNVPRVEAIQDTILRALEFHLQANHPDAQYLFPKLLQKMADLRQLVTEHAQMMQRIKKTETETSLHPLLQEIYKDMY
Chain of Bile acid receptor (Homo sapiens) (Q96RI1 whole entry, looked up): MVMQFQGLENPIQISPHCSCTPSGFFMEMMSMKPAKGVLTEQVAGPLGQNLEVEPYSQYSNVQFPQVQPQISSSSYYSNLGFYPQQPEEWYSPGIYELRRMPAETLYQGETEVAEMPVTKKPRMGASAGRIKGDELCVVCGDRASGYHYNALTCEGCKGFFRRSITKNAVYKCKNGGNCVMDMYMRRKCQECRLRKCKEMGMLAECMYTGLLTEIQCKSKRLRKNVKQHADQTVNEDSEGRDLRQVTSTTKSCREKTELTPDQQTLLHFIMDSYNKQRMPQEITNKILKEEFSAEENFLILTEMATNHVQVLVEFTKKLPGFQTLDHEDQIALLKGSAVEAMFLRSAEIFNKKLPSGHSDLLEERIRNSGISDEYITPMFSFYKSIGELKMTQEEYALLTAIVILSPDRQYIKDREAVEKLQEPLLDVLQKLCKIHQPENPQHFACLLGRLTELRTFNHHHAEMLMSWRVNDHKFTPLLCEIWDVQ

| Compound | Potency [1] | Potency [2] | Potency [3] | Potency [4] | Potency [5] | Potency [6] | Potency [7] | outcome [8] | Potency [9] | outcome [10] | Potency [11] | outcome [12] | Potency [13] | Potency [14] | outcome [15] | outcome [16] | outcome [17] | Potency [18] | outcome [19] | Potency [20] |
| --- | --- | --- | --- | --- | --- | --- | --- | --- | --- | --- | --- | --- | --- | --- | --- | --- | --- | --- | --- | --- |
| O=C(O)Cc1cccc2ccccc12 | inactive | inactive | inactive | 27.5 µM (active) | inactive | inactive | inactive | inactive | inactive | inactive | inactive | inactive | inactive | inactive | inactive | inactive | inactive | inactive | – | – |
| CCCCCCCC(=O)OCC(O)CO (stereo not drawn) | inactive | inactive | inactive | inactive | inactive | inactive | inactive | inactive | inactive | inactive | inactive | inactive | – | inactive | – | inactive | – | – | – | – |
| CCCCOCCOCCOC(C)=O | inactive | inactive | inactive | inactive | inactive | inactive | inactive | inactive | inactive | inactive | inactive | inactive | – | inactive | – | inactive | inactive | inactive | – | – |
| O=C1CCCCCN1 | inactive | inactive | inactive | inactive | inactive | inactive | inactive | inactive | inactive | inactive | inactive | inactive | inactive | inactive | – | inactive | inactive | inactive | – | – |
| Cc1cccc(C)c1O | inactive | inactive | inactive | inactive | inactive | inactive | inactive | inactive | inactive | inactive | inactive | inactive | – | inactive | – | inactive | inactive | inactive | – | – |
| Cc1cccc2ccccc12 | inactive | inactive | inactive | inactive | inactive | inactive | inactive | inactive | inactive | inactive | inactive | inactive | inactive | inactive | – | inactive | inactive | inactive | inactive | – |
| COC(=O)C1CCC(C(=O)OC)CC1 (stereo not drawn) | inactive | inactive | inactive | inactive | inactive | inactive | – | inactive | inactive | inactive | inactive | inactive | inactive | inactive | – | inactive | inactive | inactive | – | inactive |
| C[C@]12CC[C@@H]3c4ccc(O)cc4C[C@@H](CCCCCCCCCS(=O)CCCC(F)(F)C(F)(F)F)[C@H]3[C@@H]1CC[C@@H]2O (stereo partly drawn) | inactive | inactive | inactive | inactive | inactive | inactive | – | inactive | – | inactive | – | inactive | – | inactive | – | inactive | inactive | inactive | – | inactive |
| Cn1cnc2c1c(=O)[nH]c(=O)n2C | inactive | inactive | inactive | inactive | inactive | inactive | inactive | inactive | inactive | inactive | inactive | inactive | inactive | inactive | inactive | inactive | inactive | inactive | – | – |
| COc1ccccc1O | inactive | inactive | inactive | inactive | inactive | inactive | inactive | inactive | inactive | inactive | inactive | inactive | inactive | inactive | – | inactive | inactive | inactive | – | – |
| CCN(CC)CCOC(=O)c1ccc(N)cc1 | inactive | inactive | inactive | inactive | inactive | inactive | inactive | inactive | inactive | – | inactive | – | – | inactive | – | inactive | inactive | inactive | – | – |
| c1ccc2[nH]c(-c3cscn3)nc2c1 | inactive | – | inactive | inactive | inactive | inactive | inactive | inactive | inactive | inactive | inactive | inactive | inactive | inactive | – | inactive | inactive | inactive | – | inactive |
| CC(C)(C)CC(C)(C)c1ccc(O)c(-n2nc3ccccc3n2)c1 | inactive | inactive | inactive | inactive | inactive | – | inactive | inactive | 49.7 µM (active) and 49 µM (active) | inactive | inactive | inactive | – | – | inactive | inactive | inactive | inactive | inactive | – |
| CCc1cc(C(N)=S)ccn1 | – | – | inactive | – | – | inactive | – | inactive | inactive | – | inactive | – | – | inactive | – | inactive | inactive | inactive | inactive | – |
| C[C@]12C=CC(=O)C=C1CC[C@@H]1[C@@H]2C(=O)C[C@@]2(C)[C@H]1CC[C@]2(O)C(=O)CO | – | inactive | inactive | inactive | inactive | inactive | inactive | inactive | inactive | – | inactive | – | – | inactive | – | inactive | inactive | inactive | inactive | inactive |
| O=C1OC(c2ccc(O)cc2)(c2ccc(O)cc2)c2ccccc21 | inactive | – | inactive | inactive | – | inactive | – | inactive | inactive | – | inactive | – | – | inactive | – | inactive | inactive | inactive | inactive | inactive |
| O=C(OCc1ccccc1)c1ccccc1 | inactive | – | inactive | inactive | inactive | inactive | inactive | inactive | inactive | inactive | inactive | inactive | inactive | inactive | – | inactive | inactive | inactive | inactive | inactive |
